Entries with a potency or affinity are not part of this list. Calls of active or inactive are those of the source.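 Rule for the calls: active = a dose-response curve fit returns a half-maximal inhibitory concentration, extrapolated values included; inactive = the fit returns no such concentration.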 Residues, ends and D or L forms follow the SMILES beside them.
Biological target: HMG-CoA reductase [Enterococcus faecalis] (UniProt Q9FD70)
Experiment: class II HMG-CoA reductase inhibition potency – biochemical, Enterococcus faecalis, confirmation (AID 1233)

SMILES	outcome
CC(C)Oc1cccc(NC(=O)c2cccn(Cc3ccc4c(c3)OC(F)(F)O4)c2=O)c1	inactive
OC(Cn1c2ccccc2c2ccccc21)C[n+]1cccc2ccccc21 (stereo unspecified)	inactive
CCN(CCNc1ccc([N+](=O)[O-])c2cccnc12)S(=O)(=O)c1ccccc1	inactive
CCCCC(CC)CNCC(O)c1ccccc1 (stereo unspecified)	inactive
CCc1ccc(NC(=O)C(C)OC(=O)c2c(C)nn(Cc3ccccc3)c2Cl)cc1 (stereo unspecified)	inactive
CCN1CCN(C(=O)Cc2ccccc2OC)CC1	inactive
COc1ccc(NC(=O)c2c(C)nn(Cc3ccccc3Cl)c2Cl)cc1Cl	inactive
CC1(C)C(C(=O)NCc2ccco2)C1(C)C	inactive
O=[N+]([O-])/C(Cl)=C1\NCCN1Cc1ccc(Cl)nc1	inactive
CC(C)C[C@H](NC(=O)[C@@H]1CCCN1C(=O)[C@@H](N)Cc1ccc(O)cc1)C(=O)NCC(N)=O (H-YPLG-NH2)	inactive
Cc1c(P(=S)(c2ccccc2)c2ccccc2)[n+]2ccccc2n1C	inactive
COc1ccc(CCn2c(O)c(C=NCCCn3ccnc3)c(=O)[nH]c2=O)cc1OC	inactive
COc1ccc(C(=O)C2CCCN(Cc3cnc(C)s3)C2)c(OC)c1 (stereo unspecified)	inactive
COc1ccc(C[C@@H]2c3cc(O)c(OC)cc3CCN2C)cc1O	inactive
CCCn1cc(C(=O)O)cn1	inactive
O=C(O)[C@@H]1C[C@H]1[C@@H](NP(=O)(c1ccccc1)c1ccccc1)c1ccccc1	inactive

Source: PubChem BioAssay AID1233 (SRMLSC, 2008)
